Data published in the supplement of paper PMC11732987, “Enantioselective OTUD7B fragment discovery through chemoproteomics screening and high-throughput optimisation” (Communications Chemistry, 2025).

Assays:
Experiment in all cases: log2 ratio of Biotin-Ahx-Ub-VS probe labelling (fragment/DMSO); higher = less target engagement (more negative = stronger competition), active = hit call of the paper (q ≤ 0.05, log2 ratio ≤ -1)
Details in all cases: compound concentration: 200 uM; treatment time: 3 h
USP34 = USP34 (UniProt Q70CQ2)
Sequence of USP34 (Q70CQ2 whole entry, the tested form may be a part): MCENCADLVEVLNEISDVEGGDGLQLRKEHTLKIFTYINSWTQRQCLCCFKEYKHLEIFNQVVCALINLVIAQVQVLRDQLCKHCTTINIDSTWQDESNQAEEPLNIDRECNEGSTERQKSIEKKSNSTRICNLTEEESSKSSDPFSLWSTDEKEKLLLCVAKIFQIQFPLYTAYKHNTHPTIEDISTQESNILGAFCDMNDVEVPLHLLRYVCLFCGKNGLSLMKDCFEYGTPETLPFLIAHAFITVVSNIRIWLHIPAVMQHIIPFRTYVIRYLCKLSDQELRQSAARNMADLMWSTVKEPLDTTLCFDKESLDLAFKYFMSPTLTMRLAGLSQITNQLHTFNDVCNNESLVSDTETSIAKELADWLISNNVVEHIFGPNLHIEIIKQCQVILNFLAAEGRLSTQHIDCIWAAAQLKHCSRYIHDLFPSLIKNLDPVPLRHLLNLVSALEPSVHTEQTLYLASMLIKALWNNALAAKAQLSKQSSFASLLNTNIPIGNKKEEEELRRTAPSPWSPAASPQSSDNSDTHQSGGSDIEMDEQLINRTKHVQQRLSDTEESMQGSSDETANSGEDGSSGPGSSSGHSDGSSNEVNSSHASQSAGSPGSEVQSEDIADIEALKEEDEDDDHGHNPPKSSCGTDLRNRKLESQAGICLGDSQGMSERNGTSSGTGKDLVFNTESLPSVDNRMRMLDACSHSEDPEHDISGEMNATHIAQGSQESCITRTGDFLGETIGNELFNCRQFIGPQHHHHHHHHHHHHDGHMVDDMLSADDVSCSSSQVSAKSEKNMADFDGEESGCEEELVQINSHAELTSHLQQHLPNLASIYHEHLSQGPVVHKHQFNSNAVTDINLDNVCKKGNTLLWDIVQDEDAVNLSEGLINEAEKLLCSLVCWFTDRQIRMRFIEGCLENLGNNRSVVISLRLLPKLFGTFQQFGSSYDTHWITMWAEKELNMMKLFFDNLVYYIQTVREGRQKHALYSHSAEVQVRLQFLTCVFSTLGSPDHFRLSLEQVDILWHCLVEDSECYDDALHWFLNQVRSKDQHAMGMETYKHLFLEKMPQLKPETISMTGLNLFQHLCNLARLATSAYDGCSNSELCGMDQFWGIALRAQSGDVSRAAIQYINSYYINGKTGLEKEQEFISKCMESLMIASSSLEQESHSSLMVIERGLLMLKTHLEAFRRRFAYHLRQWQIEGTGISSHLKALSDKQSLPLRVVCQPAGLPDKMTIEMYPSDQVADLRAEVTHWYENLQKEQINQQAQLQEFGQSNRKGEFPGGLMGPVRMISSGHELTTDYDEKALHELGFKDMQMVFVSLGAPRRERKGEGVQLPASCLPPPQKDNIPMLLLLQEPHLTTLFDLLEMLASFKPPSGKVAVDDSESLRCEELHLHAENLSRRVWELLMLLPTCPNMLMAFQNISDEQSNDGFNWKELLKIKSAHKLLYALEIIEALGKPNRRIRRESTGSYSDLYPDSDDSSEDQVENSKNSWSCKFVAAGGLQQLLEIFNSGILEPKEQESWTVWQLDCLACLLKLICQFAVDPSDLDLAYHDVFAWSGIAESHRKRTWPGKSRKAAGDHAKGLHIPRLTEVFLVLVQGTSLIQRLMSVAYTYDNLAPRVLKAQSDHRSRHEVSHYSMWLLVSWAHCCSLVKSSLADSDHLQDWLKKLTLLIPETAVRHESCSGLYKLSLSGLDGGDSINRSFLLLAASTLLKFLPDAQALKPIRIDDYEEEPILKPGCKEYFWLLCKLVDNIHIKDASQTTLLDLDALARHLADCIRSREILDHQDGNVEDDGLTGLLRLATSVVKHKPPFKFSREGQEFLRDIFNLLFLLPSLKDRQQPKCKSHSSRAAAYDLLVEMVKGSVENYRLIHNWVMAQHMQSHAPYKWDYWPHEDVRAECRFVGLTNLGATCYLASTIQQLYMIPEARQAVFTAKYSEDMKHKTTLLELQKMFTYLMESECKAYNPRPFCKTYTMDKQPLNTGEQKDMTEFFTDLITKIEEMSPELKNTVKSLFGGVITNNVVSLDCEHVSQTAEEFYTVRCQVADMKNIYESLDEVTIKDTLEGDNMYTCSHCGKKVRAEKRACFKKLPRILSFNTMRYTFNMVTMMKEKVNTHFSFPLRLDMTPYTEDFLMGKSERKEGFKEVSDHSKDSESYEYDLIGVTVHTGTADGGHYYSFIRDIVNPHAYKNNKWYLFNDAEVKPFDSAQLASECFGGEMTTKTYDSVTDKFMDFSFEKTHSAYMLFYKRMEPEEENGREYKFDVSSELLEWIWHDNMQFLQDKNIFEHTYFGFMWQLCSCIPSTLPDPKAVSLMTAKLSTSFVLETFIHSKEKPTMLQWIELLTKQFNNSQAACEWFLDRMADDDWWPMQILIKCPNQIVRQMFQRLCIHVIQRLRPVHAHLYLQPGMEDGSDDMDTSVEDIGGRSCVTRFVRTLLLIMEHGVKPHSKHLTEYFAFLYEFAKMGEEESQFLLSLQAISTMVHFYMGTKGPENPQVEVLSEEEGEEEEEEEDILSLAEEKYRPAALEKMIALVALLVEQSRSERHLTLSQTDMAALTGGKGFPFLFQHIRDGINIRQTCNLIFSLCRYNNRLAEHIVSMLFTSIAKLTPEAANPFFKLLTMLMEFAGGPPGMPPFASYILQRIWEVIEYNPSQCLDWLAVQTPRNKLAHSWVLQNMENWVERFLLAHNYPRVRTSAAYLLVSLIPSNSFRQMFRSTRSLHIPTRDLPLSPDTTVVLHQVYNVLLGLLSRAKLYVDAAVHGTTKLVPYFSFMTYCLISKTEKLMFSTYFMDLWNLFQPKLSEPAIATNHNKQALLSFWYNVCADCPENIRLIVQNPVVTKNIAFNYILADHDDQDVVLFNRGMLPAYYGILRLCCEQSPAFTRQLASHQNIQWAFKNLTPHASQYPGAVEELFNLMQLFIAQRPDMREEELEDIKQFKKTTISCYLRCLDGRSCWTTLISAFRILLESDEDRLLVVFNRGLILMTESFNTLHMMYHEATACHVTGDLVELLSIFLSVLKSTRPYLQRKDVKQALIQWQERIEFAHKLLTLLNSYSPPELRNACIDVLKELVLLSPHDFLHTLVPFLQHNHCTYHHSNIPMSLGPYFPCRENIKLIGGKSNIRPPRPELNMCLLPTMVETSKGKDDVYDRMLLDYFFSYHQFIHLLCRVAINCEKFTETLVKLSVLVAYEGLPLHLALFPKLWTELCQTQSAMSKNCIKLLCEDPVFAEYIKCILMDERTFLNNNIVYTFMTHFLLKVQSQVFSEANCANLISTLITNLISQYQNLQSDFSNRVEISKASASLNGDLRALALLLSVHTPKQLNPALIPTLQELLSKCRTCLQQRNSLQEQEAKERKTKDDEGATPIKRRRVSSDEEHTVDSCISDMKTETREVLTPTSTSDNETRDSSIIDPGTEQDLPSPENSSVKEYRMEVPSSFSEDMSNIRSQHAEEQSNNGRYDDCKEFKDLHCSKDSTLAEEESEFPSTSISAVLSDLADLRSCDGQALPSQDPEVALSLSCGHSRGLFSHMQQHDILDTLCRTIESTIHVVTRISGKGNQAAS
Method in brief: (§1)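 Average log2 ratios of fragment over vehicle were obtained by unpaired t-test from global-median-normalised Spectronaut label-free quantities. Proteins with ≥2 unique peptides were included. HEK293T lysate (495 µg per sample) was treated in triplicate with fragment at 200 µM or vehicle for 3 h, then with Biotin-Ahx-Ub-VS at 0.5 µM final for 1 h, and labelled DUBs were NeutrAvidin-enriched and run by diaPASEF LC-MS/MS.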

USP36 = target: T1, USP36 (UniProt Q9P275)
T1 sequence (whole entry): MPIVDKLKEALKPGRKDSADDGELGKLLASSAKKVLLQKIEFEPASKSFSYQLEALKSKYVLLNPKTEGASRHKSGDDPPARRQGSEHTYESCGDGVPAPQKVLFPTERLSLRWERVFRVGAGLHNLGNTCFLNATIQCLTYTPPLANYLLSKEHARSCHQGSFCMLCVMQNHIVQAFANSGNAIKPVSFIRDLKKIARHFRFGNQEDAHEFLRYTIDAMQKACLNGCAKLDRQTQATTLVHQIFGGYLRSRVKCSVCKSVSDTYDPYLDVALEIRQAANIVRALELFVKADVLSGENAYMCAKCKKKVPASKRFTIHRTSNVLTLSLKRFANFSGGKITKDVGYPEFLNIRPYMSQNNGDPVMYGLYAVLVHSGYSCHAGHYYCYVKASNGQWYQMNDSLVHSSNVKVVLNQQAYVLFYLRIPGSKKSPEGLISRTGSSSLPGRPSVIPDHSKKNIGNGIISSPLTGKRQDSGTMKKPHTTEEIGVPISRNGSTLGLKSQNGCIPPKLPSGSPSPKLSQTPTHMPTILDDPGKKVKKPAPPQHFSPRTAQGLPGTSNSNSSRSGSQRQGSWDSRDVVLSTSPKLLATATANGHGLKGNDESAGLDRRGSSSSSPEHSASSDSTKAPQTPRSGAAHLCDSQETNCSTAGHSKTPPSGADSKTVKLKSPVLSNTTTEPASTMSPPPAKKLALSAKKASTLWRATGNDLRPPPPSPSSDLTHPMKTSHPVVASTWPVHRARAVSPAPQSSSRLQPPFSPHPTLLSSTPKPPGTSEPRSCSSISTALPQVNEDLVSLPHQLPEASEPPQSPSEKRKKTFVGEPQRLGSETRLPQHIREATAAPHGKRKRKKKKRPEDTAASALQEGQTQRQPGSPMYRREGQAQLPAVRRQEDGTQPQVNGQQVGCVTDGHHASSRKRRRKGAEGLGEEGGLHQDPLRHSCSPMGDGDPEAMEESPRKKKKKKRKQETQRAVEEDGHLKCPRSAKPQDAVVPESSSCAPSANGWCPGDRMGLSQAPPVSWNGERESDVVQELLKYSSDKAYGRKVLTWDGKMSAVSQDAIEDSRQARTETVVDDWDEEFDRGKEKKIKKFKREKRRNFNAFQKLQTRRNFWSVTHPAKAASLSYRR
Method in brief: as §1

USP38 = target: T2, USP38 (UniProt Q8NB14)
T2 sequence (whole entry): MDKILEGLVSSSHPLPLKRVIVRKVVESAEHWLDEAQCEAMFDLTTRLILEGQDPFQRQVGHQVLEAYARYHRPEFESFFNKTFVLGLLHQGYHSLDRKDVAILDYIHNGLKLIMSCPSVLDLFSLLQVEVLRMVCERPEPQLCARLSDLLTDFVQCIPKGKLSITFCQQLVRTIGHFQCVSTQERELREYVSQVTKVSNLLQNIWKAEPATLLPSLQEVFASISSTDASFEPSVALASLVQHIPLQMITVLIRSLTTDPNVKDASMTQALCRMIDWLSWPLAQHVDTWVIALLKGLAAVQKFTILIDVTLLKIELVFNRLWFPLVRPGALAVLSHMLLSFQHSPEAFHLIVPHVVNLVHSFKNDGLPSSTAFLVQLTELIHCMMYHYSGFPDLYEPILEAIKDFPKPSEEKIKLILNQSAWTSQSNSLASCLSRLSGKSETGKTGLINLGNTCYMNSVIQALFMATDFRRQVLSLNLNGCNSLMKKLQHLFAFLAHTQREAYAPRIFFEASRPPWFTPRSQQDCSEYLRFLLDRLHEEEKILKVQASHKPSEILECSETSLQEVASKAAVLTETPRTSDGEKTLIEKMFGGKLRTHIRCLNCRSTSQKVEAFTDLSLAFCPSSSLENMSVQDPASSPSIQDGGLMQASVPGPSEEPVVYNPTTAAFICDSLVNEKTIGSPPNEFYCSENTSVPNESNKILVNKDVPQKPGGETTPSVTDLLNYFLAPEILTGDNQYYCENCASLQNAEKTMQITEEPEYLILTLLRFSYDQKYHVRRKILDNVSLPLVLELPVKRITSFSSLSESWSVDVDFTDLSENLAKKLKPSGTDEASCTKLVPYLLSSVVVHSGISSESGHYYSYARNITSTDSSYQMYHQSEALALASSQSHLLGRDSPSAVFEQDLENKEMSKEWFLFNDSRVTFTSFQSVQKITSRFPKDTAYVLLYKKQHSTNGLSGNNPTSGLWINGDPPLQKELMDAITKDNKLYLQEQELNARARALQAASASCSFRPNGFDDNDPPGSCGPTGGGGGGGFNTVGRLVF
Method in brief: as §1

USP39 = target: T3, USP39 (UniProt Q53GS9)
T3 sequence (whole entry): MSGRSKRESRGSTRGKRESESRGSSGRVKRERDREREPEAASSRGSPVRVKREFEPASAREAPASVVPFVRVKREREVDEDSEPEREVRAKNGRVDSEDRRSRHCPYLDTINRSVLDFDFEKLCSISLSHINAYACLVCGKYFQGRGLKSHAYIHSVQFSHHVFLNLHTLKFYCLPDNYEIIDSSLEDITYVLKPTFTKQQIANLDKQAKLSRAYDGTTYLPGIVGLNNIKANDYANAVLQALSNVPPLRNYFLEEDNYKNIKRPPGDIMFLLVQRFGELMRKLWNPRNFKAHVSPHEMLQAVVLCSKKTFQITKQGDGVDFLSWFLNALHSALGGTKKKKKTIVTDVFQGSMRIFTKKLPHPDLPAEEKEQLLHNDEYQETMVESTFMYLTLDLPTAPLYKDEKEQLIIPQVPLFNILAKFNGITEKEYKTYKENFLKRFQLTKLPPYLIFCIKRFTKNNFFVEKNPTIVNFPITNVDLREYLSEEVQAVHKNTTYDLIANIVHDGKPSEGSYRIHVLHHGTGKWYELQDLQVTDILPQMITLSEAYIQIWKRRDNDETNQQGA
Method in brief: as §1

USP4 = target: T4, USP4 (UniProt Q13107)
T4 sequence (whole entry): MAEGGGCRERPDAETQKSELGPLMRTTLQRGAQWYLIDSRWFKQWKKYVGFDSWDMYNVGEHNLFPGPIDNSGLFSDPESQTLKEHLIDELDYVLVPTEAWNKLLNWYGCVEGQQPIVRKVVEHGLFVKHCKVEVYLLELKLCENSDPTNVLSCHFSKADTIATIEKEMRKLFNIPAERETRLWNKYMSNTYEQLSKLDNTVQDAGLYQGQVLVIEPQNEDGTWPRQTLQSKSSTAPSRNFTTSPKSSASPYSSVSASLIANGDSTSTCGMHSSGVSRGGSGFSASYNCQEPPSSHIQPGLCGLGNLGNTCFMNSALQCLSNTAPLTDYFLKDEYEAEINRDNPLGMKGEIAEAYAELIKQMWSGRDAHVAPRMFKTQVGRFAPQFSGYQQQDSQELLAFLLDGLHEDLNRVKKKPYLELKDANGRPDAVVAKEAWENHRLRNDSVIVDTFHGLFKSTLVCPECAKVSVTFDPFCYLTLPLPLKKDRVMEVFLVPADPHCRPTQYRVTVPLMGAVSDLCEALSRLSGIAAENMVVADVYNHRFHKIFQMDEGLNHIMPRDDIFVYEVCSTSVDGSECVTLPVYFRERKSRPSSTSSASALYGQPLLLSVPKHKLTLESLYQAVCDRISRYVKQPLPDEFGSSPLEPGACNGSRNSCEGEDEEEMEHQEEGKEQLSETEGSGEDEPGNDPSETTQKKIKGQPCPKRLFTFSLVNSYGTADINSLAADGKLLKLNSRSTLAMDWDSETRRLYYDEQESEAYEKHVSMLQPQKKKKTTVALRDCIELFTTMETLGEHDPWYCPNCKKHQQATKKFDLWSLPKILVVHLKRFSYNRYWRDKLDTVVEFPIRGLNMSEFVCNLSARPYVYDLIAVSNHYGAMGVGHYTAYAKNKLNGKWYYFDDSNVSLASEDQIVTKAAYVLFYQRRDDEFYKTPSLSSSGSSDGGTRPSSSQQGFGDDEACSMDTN
Method in brief: as §1

Measured: log2 ratio of Biotin-Ahx-Ub-VS probe labelling

CC1CN(c2ccc(NC(=O)CCl)cc2)CC(C)O1 (stereo not given)
inactive: USP34 -0.087 | USP36 -0.162 | USP38 0.0369 | USP39 0.216 | USP4 -0.104
